# Experimental data taken from paper PMC7862700, “An all-to-all approach to the identification of sequence-specific readers for epigenetic DNA modifications on cytosine”.
# What was measured:
# Assay in all cases: DAPPL (digital affinity profiling via proximity ligation, sequencing); 10 mM Tris-HCl pH 7.5, 50 mM NaCl, 1 mM DTT, 4% glycerol, room temperature, 30 min; GST-TFs on glutathione beads, 16-mer random dsDNA library, 0.1% formaldehyde crosslink after washing; high values mean tight binding
# FLI1 = molecular target: T1, FLI1 (Homo sapiens, UniProt Q01543 1-452); details: protein: recombinant; tags: N-terminal GST; dsDNA, one strand shown
# T1 sequence: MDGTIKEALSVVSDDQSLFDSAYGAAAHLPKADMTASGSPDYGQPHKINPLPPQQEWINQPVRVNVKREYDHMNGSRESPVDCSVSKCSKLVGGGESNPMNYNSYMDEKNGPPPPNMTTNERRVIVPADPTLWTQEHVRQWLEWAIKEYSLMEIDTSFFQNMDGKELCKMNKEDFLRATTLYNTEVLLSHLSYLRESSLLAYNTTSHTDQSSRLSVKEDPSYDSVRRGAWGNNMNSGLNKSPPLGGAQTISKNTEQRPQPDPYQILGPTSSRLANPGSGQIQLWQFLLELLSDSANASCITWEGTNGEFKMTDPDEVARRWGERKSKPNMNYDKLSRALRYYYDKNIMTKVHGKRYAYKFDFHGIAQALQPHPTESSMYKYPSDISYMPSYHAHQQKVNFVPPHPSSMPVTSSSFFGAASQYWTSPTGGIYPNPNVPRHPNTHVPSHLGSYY
# Procedure, shortened: (§1)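 Human transcription factors fused to GST were expressed in yeast, captured on glutathione beads, given DNA barcodes and pooled with a GST-only negative control. Pools were incubated with 200 nmole of a 16-mer random double-stranded DNA library in Tris/NaCl/DTT/glycerol buffer at room temperature for 30 min. They were then washed, crosslinked with 0.1% formaldehyde, proximity-ligated (BsaI/T4 ligase, 1 h, 37 °C), PCR-amplified and sequenced on an Illumina NextSeq500. Binding signal is each 6-mer's read frequency for a factor divided by its frequency for the GST control.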
# ELK1 = molecular target: T2, ELK1 (Homo sapiens, UniProt P19419 1-428); details: protein: recombinant; tags: N-terminal GST; dsDNA, one strand shown
# T2 sequence: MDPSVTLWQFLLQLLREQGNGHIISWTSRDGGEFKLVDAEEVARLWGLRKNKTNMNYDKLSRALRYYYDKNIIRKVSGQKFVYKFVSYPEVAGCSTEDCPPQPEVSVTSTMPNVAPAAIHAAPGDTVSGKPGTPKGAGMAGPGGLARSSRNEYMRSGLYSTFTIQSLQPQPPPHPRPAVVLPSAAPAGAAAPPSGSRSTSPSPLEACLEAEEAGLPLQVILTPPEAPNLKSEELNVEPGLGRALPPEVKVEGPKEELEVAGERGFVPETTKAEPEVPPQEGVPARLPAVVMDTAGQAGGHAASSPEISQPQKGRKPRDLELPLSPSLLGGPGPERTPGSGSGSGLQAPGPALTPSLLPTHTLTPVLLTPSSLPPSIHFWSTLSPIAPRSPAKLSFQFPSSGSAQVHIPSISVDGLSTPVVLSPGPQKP
# Procedure, shortened: as §1
# GABPA = molecular target: T3, GABPA (Homo sapiens, UniProt Q06546 1-454); details: protein: recombinant; tags: N-terminal GST; dsDNA, one strand shown
# T3 sequence: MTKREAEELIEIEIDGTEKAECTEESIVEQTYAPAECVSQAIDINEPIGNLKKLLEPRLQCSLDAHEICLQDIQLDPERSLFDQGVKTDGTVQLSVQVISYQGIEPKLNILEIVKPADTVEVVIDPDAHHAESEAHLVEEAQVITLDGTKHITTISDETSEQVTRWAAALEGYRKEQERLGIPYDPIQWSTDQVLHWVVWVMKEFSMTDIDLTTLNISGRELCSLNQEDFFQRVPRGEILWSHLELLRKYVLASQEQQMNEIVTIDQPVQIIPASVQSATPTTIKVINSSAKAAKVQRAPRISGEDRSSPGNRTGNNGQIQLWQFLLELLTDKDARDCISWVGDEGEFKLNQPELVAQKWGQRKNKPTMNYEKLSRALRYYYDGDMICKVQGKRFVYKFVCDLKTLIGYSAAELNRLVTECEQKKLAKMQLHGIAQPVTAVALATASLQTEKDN
# Procedure, shortened: as §1
# ERG = molecular target: T4, ERG (Homo sapiens, UniProt P11308 1-479); details: protein: recombinant; tags: N-terminal GST; dsDNA, one strand shown
# T4 sequence: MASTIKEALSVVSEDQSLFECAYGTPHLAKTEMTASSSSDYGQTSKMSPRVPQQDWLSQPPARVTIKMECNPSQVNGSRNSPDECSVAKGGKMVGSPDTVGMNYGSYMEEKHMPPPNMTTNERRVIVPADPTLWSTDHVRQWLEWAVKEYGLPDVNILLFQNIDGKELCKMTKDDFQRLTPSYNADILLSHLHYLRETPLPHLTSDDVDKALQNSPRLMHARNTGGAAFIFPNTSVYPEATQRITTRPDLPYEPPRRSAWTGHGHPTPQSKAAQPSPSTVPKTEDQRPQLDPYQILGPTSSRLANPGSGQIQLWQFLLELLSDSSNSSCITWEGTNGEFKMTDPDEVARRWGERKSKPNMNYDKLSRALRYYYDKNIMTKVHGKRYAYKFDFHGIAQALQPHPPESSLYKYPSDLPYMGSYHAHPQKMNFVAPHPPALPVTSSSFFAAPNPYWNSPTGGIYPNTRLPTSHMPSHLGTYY
# Procedure, shortened: as §1
# ELF1 = ELF1 (Homo sapiens, UniProt P32519 1-619); details: protein: recombinant; tags: N-terminal GST; dsDNA, one strand shown
# Procedure, shortened: as §1
# EHF = molecular target: T5, EHF (Homo sapiens, UniProt Q9NZC4 1-300); details: protein: recombinant; tags: N-terminal GST; dsDNA, one strand shown
# T5 sequence: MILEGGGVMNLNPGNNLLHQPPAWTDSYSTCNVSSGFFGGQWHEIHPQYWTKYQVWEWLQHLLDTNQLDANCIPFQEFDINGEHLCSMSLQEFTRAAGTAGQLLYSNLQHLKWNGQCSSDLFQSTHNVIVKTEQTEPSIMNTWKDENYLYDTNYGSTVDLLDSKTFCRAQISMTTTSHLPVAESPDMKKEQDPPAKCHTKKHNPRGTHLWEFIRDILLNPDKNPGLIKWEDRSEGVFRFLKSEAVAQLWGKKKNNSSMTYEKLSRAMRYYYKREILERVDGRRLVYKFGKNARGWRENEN
# Procedure, shortened: as §1
# SPI1 = SPI1 (Homo sapiens, UniProt P17947 1-270); details: protein: recombinant; tags: N-terminal GST; dsDNA, one strand shown
# Procedure, shortened: as §1
# SPIB = SPIB (Homo sapiens, UniProt Q01892 1-262); details: protein: recombinant; tags: N-terminal GST; dsDNA, one strand shown
# Procedure, shortened: as §1
# ELK3 = molecular target: T6, ELK3 (Homo sapiens, UniProt P41970 1-407); details: protein: recombinant; tags: N-terminal GST; dsDNA, one strand shown
# T6 sequence: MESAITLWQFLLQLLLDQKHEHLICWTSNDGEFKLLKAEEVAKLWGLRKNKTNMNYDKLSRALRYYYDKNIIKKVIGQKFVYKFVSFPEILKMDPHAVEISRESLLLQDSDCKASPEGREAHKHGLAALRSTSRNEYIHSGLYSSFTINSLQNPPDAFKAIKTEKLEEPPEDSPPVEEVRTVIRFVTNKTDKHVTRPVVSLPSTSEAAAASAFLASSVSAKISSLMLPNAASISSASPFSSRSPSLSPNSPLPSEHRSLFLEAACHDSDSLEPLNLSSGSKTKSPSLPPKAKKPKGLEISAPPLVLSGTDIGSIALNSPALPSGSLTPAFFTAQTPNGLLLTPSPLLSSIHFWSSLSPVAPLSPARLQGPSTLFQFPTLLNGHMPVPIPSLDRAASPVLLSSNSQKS
# Procedure, shortened: as §1
# FEV = molecular target: T7, FEV (Homo sapiens, UniProt Q99581 1-238); details: protein: recombinant; tags: N-terminal GST; dsDNA, one strand shown
# T7 sequence: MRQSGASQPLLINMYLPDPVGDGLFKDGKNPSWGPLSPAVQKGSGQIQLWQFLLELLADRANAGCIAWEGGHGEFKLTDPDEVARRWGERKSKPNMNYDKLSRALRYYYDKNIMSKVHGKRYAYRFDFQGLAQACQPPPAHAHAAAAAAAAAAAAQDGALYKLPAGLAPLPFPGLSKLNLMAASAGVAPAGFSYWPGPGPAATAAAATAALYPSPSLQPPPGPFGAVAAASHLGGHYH
# Procedure, shortened: as §1
# ETV5 = ETV5 (Homo sapiens, UniProt P41161 1-510); details: protein: recombinant; tags: N-terminal GST; dsDNA, one strand shown
# Procedure, shortened: as §1
# HSF1 = HSF1 (Homo sapiens, UniProt Q00613 1-529); details: protein: recombinant; tags: N-terminal GST; chain copies: 3; dsDNA, one strand shown
# Procedure, shortened: as §1
# SPIC = molecular target: T8, SPIC (Homo sapiens, UniProt Q8N5J4 1-248); details: protein: recombinant; tags: N-terminal GST; dsDNA, one strand shown
# T8 sequence: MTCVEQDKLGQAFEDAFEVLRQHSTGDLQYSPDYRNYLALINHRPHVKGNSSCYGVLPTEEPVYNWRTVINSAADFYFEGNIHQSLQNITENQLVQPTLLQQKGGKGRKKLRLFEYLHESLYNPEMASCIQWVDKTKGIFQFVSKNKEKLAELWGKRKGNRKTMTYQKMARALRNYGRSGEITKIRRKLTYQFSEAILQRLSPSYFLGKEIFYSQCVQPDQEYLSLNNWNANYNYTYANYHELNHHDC
# Procedure, shortened: as §1
# ELF4 = ELF4 (Homo sapiens, UniProt Q99607 1-663); details: protein: recombinant; tags: N-terminal GST; dsDNA, one strand shown
# Procedure, shortened: as §1
# ELK4 = molecular target: T9, ELK4 (Homo sapiens, UniProt P28324-2 1-405); details: protein: recombinant; tags: N-terminal GST; dsDNA, one strand shown
# T9 sequence: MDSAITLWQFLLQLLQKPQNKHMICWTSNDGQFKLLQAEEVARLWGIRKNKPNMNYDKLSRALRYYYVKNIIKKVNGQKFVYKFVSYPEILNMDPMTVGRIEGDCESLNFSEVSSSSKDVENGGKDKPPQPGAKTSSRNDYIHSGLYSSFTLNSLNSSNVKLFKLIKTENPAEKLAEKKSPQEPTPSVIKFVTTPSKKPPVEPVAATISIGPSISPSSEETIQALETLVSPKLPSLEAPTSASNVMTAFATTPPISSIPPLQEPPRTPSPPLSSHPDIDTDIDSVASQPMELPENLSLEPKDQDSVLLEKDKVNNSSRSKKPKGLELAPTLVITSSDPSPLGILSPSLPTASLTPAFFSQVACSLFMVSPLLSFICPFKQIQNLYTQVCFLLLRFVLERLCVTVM
# Procedure, shortened: as §1
# ETV2 = molecular target: T10, ETV2 (Homo sapiens, UniProt O00321 1-342); details: protein: recombinant; tags: N-terminal GST; dsDNA, one strand shown
# T10 sequence: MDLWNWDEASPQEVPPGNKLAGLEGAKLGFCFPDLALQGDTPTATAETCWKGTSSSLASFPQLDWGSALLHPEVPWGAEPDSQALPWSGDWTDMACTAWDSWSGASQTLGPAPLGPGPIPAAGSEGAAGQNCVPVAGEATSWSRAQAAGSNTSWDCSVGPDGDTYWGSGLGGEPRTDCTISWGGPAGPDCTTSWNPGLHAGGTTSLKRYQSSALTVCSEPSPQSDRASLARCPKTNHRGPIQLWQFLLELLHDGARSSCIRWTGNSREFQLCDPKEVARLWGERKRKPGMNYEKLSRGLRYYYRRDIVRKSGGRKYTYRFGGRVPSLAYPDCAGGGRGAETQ
# Procedure, shortened: as §1
# ELF3 = molecular target: T11, ELF3 (Homo sapiens, UniProt P78545 1-371); details: protein: recombinant; tags: N-terminal GST; dsDNA, one strand shown
# T11 sequence: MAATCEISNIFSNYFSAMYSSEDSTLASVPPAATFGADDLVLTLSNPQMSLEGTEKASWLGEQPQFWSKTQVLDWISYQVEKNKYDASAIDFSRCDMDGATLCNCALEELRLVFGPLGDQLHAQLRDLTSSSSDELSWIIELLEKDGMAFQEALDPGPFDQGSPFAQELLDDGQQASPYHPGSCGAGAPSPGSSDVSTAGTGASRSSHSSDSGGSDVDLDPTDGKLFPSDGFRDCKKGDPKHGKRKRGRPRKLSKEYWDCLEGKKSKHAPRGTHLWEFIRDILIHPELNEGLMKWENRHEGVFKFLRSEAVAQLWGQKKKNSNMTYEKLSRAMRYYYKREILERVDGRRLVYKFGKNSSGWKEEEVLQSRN
# Procedure, shortened: as §1
# CRX = CRX (Homo sapiens, UniProt O43186 1-299); details: protein: recombinant; tags: N-terminal GST; dsDNA, one strand shown
# Procedure, shortened: as §1
# ETV1 = ETV1 (Homo sapiens, UniProt P50549 1-477); details: protein: recombinant; tags: N-terminal GST; dsDNA, one strand shown
# Procedure, shortened: as §1
# ETV1, sequence (P50549 whole entry): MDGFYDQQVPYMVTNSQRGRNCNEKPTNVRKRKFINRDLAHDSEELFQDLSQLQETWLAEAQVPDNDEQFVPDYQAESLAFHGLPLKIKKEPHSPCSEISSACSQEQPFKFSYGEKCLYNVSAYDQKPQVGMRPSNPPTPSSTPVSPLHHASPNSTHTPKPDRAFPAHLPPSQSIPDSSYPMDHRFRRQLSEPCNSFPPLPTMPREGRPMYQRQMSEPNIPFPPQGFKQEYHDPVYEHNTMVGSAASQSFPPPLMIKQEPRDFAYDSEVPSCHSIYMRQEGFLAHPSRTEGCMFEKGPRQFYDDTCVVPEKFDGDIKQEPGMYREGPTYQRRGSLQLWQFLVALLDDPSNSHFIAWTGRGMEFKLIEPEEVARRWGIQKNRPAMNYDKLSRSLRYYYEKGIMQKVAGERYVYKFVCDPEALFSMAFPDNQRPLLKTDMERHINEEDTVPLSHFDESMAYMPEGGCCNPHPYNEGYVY
# HSF1, sequence (Q00613 whole entry): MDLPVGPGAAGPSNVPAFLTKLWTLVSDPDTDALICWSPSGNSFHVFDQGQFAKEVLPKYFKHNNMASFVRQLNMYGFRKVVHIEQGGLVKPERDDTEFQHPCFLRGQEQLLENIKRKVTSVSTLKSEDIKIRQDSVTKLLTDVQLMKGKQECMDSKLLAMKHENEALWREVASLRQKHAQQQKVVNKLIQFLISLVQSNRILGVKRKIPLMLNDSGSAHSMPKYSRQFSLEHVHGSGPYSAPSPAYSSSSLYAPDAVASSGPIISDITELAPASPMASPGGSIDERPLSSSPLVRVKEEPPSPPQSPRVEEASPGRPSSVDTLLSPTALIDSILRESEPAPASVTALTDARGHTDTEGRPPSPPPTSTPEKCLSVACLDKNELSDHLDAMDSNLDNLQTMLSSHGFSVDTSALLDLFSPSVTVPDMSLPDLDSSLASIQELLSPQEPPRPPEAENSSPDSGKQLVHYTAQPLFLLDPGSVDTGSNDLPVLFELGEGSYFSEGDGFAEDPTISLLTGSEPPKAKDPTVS
# ETV5, sequence (P41161 whole entry): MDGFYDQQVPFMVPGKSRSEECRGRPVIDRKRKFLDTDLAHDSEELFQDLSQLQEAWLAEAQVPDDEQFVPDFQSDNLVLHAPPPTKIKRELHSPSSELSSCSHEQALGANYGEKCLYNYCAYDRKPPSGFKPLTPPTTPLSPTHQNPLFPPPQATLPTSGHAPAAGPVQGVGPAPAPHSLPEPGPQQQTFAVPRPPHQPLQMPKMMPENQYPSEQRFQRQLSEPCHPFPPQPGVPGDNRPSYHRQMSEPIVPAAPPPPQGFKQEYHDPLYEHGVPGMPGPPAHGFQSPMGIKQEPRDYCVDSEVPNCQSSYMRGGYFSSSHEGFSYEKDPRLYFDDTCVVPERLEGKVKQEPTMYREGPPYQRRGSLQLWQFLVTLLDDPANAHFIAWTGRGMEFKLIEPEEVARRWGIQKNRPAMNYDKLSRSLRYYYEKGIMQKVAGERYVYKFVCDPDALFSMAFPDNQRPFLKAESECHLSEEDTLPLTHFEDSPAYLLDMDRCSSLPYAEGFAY
# SPIB, sequence (Q01892 whole entry): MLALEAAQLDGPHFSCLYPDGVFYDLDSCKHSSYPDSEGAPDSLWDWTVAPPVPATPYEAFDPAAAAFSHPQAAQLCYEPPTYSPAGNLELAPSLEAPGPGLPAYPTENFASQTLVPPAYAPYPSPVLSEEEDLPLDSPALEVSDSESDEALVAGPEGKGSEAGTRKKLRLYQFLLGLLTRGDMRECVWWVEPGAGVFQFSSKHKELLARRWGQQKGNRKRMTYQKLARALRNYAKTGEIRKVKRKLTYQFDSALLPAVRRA
# ELF4, sequence (Q99607 whole entry): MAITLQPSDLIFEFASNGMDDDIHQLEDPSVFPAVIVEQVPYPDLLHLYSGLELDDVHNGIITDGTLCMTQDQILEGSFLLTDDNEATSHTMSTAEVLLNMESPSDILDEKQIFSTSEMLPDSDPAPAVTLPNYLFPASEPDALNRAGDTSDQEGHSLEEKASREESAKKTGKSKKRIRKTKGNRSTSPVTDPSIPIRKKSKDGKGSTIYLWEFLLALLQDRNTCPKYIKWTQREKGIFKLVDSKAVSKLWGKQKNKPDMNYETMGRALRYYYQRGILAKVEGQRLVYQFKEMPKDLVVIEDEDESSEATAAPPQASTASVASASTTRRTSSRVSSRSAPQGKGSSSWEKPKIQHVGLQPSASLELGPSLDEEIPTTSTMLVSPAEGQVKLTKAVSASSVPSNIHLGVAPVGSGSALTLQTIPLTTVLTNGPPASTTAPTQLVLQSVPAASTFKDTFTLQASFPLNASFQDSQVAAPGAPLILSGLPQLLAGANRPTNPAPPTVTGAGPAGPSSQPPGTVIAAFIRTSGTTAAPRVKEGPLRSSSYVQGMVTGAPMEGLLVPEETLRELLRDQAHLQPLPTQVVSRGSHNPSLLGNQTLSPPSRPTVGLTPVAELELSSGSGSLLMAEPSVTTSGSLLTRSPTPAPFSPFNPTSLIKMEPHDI
# ELF1, sequence (P32519 whole entry): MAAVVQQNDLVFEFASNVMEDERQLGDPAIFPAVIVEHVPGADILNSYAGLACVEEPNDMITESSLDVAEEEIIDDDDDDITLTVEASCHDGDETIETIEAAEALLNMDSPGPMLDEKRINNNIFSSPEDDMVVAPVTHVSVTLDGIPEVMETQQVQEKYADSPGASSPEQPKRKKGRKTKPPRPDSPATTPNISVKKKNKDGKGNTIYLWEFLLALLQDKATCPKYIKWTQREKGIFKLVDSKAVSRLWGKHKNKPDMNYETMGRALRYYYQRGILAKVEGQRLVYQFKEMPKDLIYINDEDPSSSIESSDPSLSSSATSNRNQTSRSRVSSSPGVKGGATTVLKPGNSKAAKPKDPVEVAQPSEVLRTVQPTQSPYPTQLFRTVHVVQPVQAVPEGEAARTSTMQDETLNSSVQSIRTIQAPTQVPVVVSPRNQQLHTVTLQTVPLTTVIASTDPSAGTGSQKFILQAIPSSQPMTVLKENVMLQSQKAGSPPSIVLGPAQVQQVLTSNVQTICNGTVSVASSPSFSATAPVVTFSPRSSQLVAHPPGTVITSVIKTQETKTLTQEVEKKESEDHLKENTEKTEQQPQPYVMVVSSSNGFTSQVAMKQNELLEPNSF
# CRX, sequence (O43186 whole entry): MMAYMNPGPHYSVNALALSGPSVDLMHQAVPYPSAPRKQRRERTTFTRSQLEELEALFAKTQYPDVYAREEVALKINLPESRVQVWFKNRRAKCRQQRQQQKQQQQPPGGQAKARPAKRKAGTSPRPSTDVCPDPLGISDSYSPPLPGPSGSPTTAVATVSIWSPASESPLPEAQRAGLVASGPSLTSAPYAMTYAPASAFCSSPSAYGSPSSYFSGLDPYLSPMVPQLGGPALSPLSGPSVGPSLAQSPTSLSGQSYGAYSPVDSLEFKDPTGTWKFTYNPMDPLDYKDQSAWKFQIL
sequence,measurement,setting,value
AACCTC,binding signal,FLI1,"1.22 fold enrichment (6-mer frequency, TF over GST control)"
same,binding signal,ELK1,"1.27 fold enrichment (6-mer frequency, TF over GST control)"
same,binding signal,GABPA,"1.28 fold enrichment (6-mer frequency, TF over GST control)"
same,binding signal,ERG,"1.23 fold enrichment (6-mer frequency, TF over GST control)"
same,binding signal,ELF1,"1.29 fold enrichment (6-mer frequency, TF over GST control)"
same,binding signal,EHF,"1.2 fold enrichment (6-mer frequency, TF over GST control)"
same,binding signal,SPI1,"1.2 fold enrichment (6-mer frequency, TF over GST control)"
same,binding signal,SPIB,"1.19 fold enrichment (6-mer frequency, TF over GST control)"
same,binding signal,ELK3,"1.23 fold enrichment (6-mer frequency, TF over GST control)"
same,binding signal,FEV,"1.18 fold enrichment (6-mer frequency, TF over GST control)"
same,binding signal,ETV5,"1.22 fold enrichment (6-mer frequency, TF over GST control)"
same,binding signal,HSF1,"1.17 fold enrichment (6-mer frequency, TF over GST control)"
same,binding signal,SPIC,"1.4 fold enrichment (6-mer frequency, TF over GST control)"
same,binding signal,ELF4,"1.2 fold enrichment (6-mer frequency, TF over GST control)"
same,binding signal,ELK4,"1.26 fold enrichment (6-mer frequency, TF over GST control)"
same,binding signal,ETV2,"1.32 fold enrichment (6-mer frequency, TF over GST control)"
same,binding signal,ELF3,"1.28 fold enrichment (6-mer frequency, TF over GST control)"
same,binding signal,CRX,"1.11 fold enrichment (6-mer frequency, TF over GST control)"
same,binding signal,ETV1,"1.24 fold enrichment (6-mer frequency, TF over GST control)"
